# LGR2 antag – blocks bursicon-induced cAMP signaling via Drosophila LGR2; AID 720647; HEK293 LGR2, CRE-luciferase, bursicon-stimulated, 4 h; inhibition, % at 9.99 µM; 380,000 tested, 0.35% active;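 active = drop in luminescence signal, shown as inhibition above about 50% in the replicate tests, limit read from the data, passing the limit was not always enough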;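 also: agonist challenge used bursicon conditioned medium at about half maximal strength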
# TROY signal inh – TROY signaling inhibition; inhibition, % at 10 µM; AID 1347056; 360,000 tested, 0.98% active; Q293 LMP1-TROYcd NF-kB luciferase reporter, 4 h;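 active = compounds whose plate-normalised and pattern-corrected inhibition of the luciferase reporter signal at the single screening dose is 50% or more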
# TWEAK Fn14 block – blocks TWEAK-Fn14 interaction in a reporter cell assay. AID 1159606. 360,000 tested, 2% active. TWEAK-stimulated Fn14 reporter cells, luciferase luminescence, 8 h. inhibition, % at 10 µM; in the data active = inhibition above about 50%
# HSP90 inh – HSP90 refolding inhibition in rabbit reticulocyte lysate; luciferase refolding luminescence, 3 h; inhibition, % at 5.6 µM; 290,000 tested, 0.91% active;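 active = inhibition above the screen-wide mean plus 3 SD, computed separately per campaign, cut at about 16% in these data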;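 also: 0% = DMSO wells and 100% = 60 µM geldanamycin wells; inhibitors lower the luminescence because luciferase stays unfolded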
# LMP1 NFkB inh – reduces LMP1-driven NF-kappaB luciferase signal; inhibition, % at 12.5 µM; 350,000 tested, 0.69% active; AID 504558; LMP1-induced NF-kappaB luciferase reporter cells, luminescence; in the data active = inhibition above about 41%;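 also: 0% = neutral control wells and 100% = reference inhibitor control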
# aDG glyco up – alpha-DG glycosylation activation; Pro5-aDG cells, alpha-DG glycosylation AlphaScreen (IIH6); 0% Pro5, 100% B10-LARGE cell signal; activation, % at 10 µM; 360,000 tested, 0.22% active;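 active = activation of at least 8% versus controls, or a plate z-score of at least 8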;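 also: Pro5 are CHO cells carrying HIG-tagged alpha-DG that lacks glycosylation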
# Numbers without * were called inactive; . = no result shown. Compounds with a hit are over-represented: about 2.6% of the library has one in this group of screens.
SMILES,LGR2 antag,TROY signal inh,TWEAK Fn14 block,HSP90 inh,LMP1 NFkB inh,aDG glyco up
CCOC(=O)CSc1nc2sc3c(c2c(=O)n1-c1ccccc1)CCN(C(C)C)C3,10.0,10.6,83.7*,2.6,1.6,0.1
CCCCCCCCC[n+]1cccc2c3ccccc3ccc21,.,44.5,32.5,2.2,47.7*,2.6
O=C(COC(=O)c1ccc(S(=O)(=O)NCc2ccco2)cc1)Nc1ccccc1,-0.3,13.8,-35.5,.,-8.0,0.6
Cc1cccc(C)c1-n1nnnc1C1(C)CCC(=O)N1CCc1ccccc1F (stereo not drawn),-2.5,-2.9,1.9,.,.,0.3
O=C(COC(=O)CCc1c[nH]c2ccccc12)NCc1ccc(Cl)cc1,-12.7,2.4,-21.7,-5.3,46.2*,-0.1
Nc1c(S(=O)(=O)c2ccccc2)c2nc3ccccc3nc2n1CCN1CCOCC1,-4.2,0.4,10.5,3.4,-7.5,-0.1
COc1cc(C=CC(=O)c2ccccc2)cc(OC)c1OC,24.4,-3.2,78.5*,.,.,-0.3
Cn1c(C(=O)N2CCN(c3nc4ccccc4s3)CC2)cc2sccc21,13.1,47.2,45.1,0.0,30.9,0.3
CC1CCc2nc(NC(=O)c3ccc(S(=O)(=O)N4CCCc5ccccc54)cc3)sc2C1 (stereo not drawn),.,8.6,54.8*,-1.4,39.0,-0.2
COc1cccc(C#Cc2ccc([C@@H]3[C@@H](CO)N4C(=O)CN(S(=O)(=O)c5ccccc5C)C[C@@H]34)cc2)c1,16.2,.,.,.,.,.
CCc1n[nH]c(=S)n1/N=C/c1ccc(N(C)c2ccccc2)cc1,15.0,26.9,-12.9,0.0,75.7*,-0.1
COc1ccc(NC(=O)N(C)C[C@H]2OCCCC[C@@H](C)Oc3ccc(NS(=O)(=O)c4cccs4)cc3C(=O)N([C@H](C)CO)C[C@@H]2C)cc1,-15.2,.,.,.,.,.
C[C@H](CO)N1C[C@H](C)[C@H](CN(C)CC2CCCCC2)Oc2ccc(NC(=O)Cn3cnnn3)cc2CC1=O,8.1,.,.,.,.,.
C[C@@H]1CCCCO[C@H](CN(C)C(=O)C2CCCCC2)[C@H](C)CN([C@@H](C)CO)C(=O)c2cc(NC(=O)Nc3ccccc3)ccc2O1,7.8,.,.,.,.,.
COC(=O)/C(=C/c1cccnc1)NC(=O)c1ccccc1,3.5,-6.4,5.9,3.7,-12.3,0.0
CCn1c(CNC(=O)C2CCCCC2)cc2cc(C)ccc21,-0.3,14.3,53.6*,1.2,2.8,0.1
O=C(N/N=C/c1cccs1)C(=O)Nc1cccc(Cl)c1,-6.3,-51.5,-2.0,-0.3,-6.2,-0.1
COc1ccc(-c2ccnc3cc(C(=O)O)nn23)cc1,-19.6,11.4,11.5,-2.5,56.8*,0.0
CCOC(=O)N1CCC(Nc2ncnc3c2cnn3-c2ccc(Cl)cc2)CC1,-6.1,50.2*,48.5,8.6,-2.9,0.5
CC(C)NC(=O)c1cc(C(=O)c2cc(Cl)ccc2O)coc1=N,.,20.6,68.7*,5.8,-11.7,-0.2
CCOC(=O)C1CCN(CC(=O)Nc2c(C(=O)OC)[nH]c3ccc(Cl)cc23)CC1,.,47.5,64.0*,1.0,17.4,2.3
CCOC(=O)c1ccc(-n2c(CN3CCC(O)CC3)nc3ccc([N+](=O)[O-])cc3c2=O)cc1,-10.0,53.1*,28.6,4.4,-6.0,0.0
Cc1ccccc1CS(=O)(=O)c1nnc([C@H](CC(C)C)NC(=O)OC(C)(C)C)o1,9.5,31.8,21.8,2.7,4.0,-0.2
COc1ccc(C=C(C(=O)c2ccccc2)C(=O)c2ccccc2)cc1,-64.8,-20.2,51.7*,.,.,0.1
CO[C@H]1CN(C)C(=O)c2cc(NC(=O)c3cc(C)on3)ccc2OC[C@H](C)N(C(=O)C2CC2)C[C@@H]1C,-19.9,.,.,.,.,.
SMILES,LGR2 antag,TROY signal inh,TWEAK Fn14 block,HSP90 inh,LMP1 NFkB inh,aDG glyco up
CS(=O)(=O)Nc1cccc(NC(=O)c2cccc3c(-c4cccc(C(N)=O)c4)coc23)c1,-16.8,6.5,34.8,.,.,-0.3
NC1(C#Cc2ccc3c(=O)c4ccccc4sc3c2)CCCCC1,.,48.5,81.4*,.,8.3,-0.1
CN(NS(=O)(=O)c1ccc(Br)cc1)c1nc(C(F)(F)F)nc2ccccc12,7.6,58.3*,18.0,4.1,6.5,0.4
C[C@@H]1CN([C@H](C)CO)C(=O)c2cc(C#Cc3cccc(F)c3)cnc2O[C@@H]1CN(C)C(=O)C1CCOCC1,-9.7,.,.,.,.,.
C#CCOCCOCCOCCNc1nc(N2CCN(C(=O)CCCCCCCCCCNC(=O)Cn3cc(C[C@@H](C)O)nn3)CC2)nc(N2CCN(C(=O)CCCCCCCCCCNC(=O)[C@@H](CCSC)n3cc(CCO)nn3)CC2)n1,.,-39.3,60.2*,.,-21.1,-0.1
O=S1(=O)CCOC[C@H](Cc2ccccc2)N1Cc1cccc(C(F)(F)F)c1,-9.1,11.5,-1.4,.,5.1,0.2
Cc1cccc(CS(=O)(=O)c2ncc(Cl)c(C(=O)NCc3ccc4c(c3)OCO4)n2)c1,4.5,69.3*,89.1*,0.8,-1.7,-0.4
C[C@@H]1CCCCO[C@@H](CN(C)C(=O)c2ccncc2)[C@@H](C)CN([C@@H](C)CO)C(=O)c2cc(NC(=O)C3CCCCC3)ccc2O1,-4.5,.,.,.,.,.
CCc1nccn1C(=O)c1cnn2c(C(F)F)cc(-c3ccc(C)cc3)nc12,-11.4,8.4,54.4*,3.7,-6.6,-0.4
C[C@@H]1CN([C@@H](C)CO)C(=O)c2cc(NS(C)(=O)=O)ccc2O[C@@H]1CN(C)Cc1ccc(Cl)c(Cl)c1,-1.5,.,.,.,.,.
CN(C)CC(=O)N[C@@H]1CC[C@@H](CCn2cc(C3CC3)nn2)O[C@@H]1CO,-6.0,.,.,.,.,.
CCS(=O)(=O)N1CCN(C(=O)c2ccco2)CC1,5.9,-14.7,7.1,-3.3,-6.4,0.3
CCOC(=O)c1sc(NC(=O)c2ccc(S(=O)(=O)N3CCCCCC3)cc2)nc1-c1ccccc1,.,22.0,76.8*,0.1,-3.1,0.2
COc1cc(C(=O)Nc2ccc(C(=O)O)cc2)ccc1OC(C)=O,-36.6,13.4,14.7,4.3,2.6,-0.2
COc1ccc(-c2csc(N3C(=N)SCC3=O)n2)cc1,.,38.5,64.5*,-0.4,-25.0,-0.2
COc1cccc(C(=O)CC(=O)C(=O)Nc2ccc(C)cc2Cl)c1,14.5,35.6,91.2*,4.9,46.4*,0.2
O=C(Nc1ccc(-n2cc(Br)cn2)cc1)c1ccncc1,-9.5,-6.2,-39.8,-5.2,-8.7,0.0
CC(=O)N(C)c1ccc(NS(=O)(=O)Cc2ccccc2)cc1,.,56.9*,44.6,3.5,-6.3,-0.1
CC(C)CC(=O)Nc1ccc(-c2cn3ccsc3n2)cc1,2.7,19.3,9.5,7.8,-1.6,0.5
C#CCOCCOCCOCCNc1nc(N2CCN(C(=O)CCCCCCCCCCNC(=O)Cn3cc(C[C@@H](C)O)nn3)CC2)nc(N2CCN(C(=O)CCCCCCCCCCNC(=O)[C@@H]([C@H](C)CC)n3cc(CCCCCN)nn3)CC2)n1,.,68.5*,-9.3,.,-32.2,-0.2
CC(C)NC(=O)Nc1ccc2c(c1)C(=O)N([C@H](C)CO)C[C@H](C)[C@H](CN(C)CC1CCCCC1)OCCCC[C@H](C)O2,5.2,.,.,.,.,.
CCc1ccc(NC(=O)c2nc(S(=O)(=O)Cc3ccccc3)ncc2Cl)cc1,3.3,78.8*,85.9*,0.2,23.1,-0.5
Cc1ccc(S(=O)(=O)N[C@@H]2CC[C@@H](CCn3cc(C4CCCC4)nn3)O[C@H]2CO)cc1,-9.7,.,.,.,.,.
CC(=O)c1cccc(NC(=O)COC(=O)COc2c(Cl)cc(Cl)c3ccc(C)nc23)c1,.,28.0,63.1*,2.4,3.1,0.1

# Bioassay records: PubChem BioAssay, several laboratories
